Assay results: paper PMC5540273 (PLoS ONE, 2017)

Tested on: p38-delta
Conditions: concentration: 1 μM, replicates: in singlicate; n = 1
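Note: KINOMEscan kinase panel screen.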

Compared with `Nc1n[nH]c2nnc(-c3ccccc3)c(-c3ccccc3)c12` [GW554060], `Nc1n[nH]c2ncc(-c3ccccc3)cc12` [SB-517081] is lower in “%Inh” value: 27% for the first, 24% for the second.

First: Cn1c(=O)c(F)c(Nc2ccc(I)cc2F)c2c(=O)n(OC[C@H](O)CO)cnc21
Second: CN1C(=O)C(Nc2cc(Cl)c(O)c(Cl)c2)=C(c2ccc(Cl)cc2)C1=O [SB-404321]
The “%Inh” value of the first is lower: 0% for the first, 21% for the second.

First: CCc1ccc(-c2ccc3c(c2)-c2nn(C)cc2S(=O)(=O)N3C)cc1
Second: CCc1nc(-c2cccc(C)c2)c(-c2ccncc2)s1
The “%Inh” value of the first is higher: 22% for the first, 0% for the second.

Going from `COc1cc(Nc2nccc(N3CCC(NC(=O)C4COc5ccccc5O4)C3)n2)cc(OC)c1OC` (centres unmarked) [GSK1379761] to `COc1cc2ncn(-c3cc(OCCCc4ccccc4)c(C(N)=O)s3)c2cc1OC` [GSK205189], the “%Inh” value falls from 34% to 6%.

First: Cc1ccccc1COc1cc(-n2cnc3cc(Cl)ccc32)sc1C(N)=O [GW813349]
Second: Cc1nnc(-c2ccc3ncn(-c4ccc(S(C)=O)cc4)c3c2)o1 (centres unmarked)
The “%Inh” value of the first is lower: 0% for the first, 1% for the second.

Compared with `CN1C(=O)C(Nc2ccccc2)=C(c2ccccc2)C1=O` [SB-300079], `COc1cccc(C2=C(N(C)c3ccccc3)C(=O)NC2=O)c1` [SB-334865] is higher in “%Inh” value: 0% for the first, 42% for the second.

First: Cc1ccc(-c2ccc3c(ccc4sc5c(c43)NC[C@@H](C)N=C5N(C)C)n2)cn1
Second: OCCCNc1nccc(-c2c(-c3cccc(C(F)(F)F)c3)nn3cc(C(F)(F)F)ccc23)n1 [GW630813]
The “%Inh” value of the first is lower: 10% for the first, 20% for the second.
